Only some compounds are listed: those with a hit (about 7.8% of all), similar ones and a draw of the others.
HCMV inh: blocks human cytomegalovirus replication | HFF cells, HCMV-luciferase reporter, 72 h; stronger effect = lower value | activity change, negative = inhibition, % at 57.5 µM | actives 4.5% (n = 410,000) | AID 1259415; in the data active means activity change below about -60%; inconclusive means no clear call, values can overlap the other calls; inactive means above about -39%
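Two compound doses tested in HFFs infected with HCMV-luciferase, MOI 1 PFU/cell, 72 h at 37C. Lysate luminescence read with OneGlo; data normalized against buffer-only and 10uM Salinomycin inhibitor controls.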
HCV inhibitor: inhibitors of hepatitis C virus infection. Huh7.5.1 HCVcc-Cre infection, luciferase reporter, 44 h. Potency, µM (top dose mostly 41.8 µM), hits mostly inhibitors. actives 3.4% (n = 340,000). AID 651820; active means well fitted inhibition curve with a large enough effect; inconclusive means small, poorly fitted or top-dose-only effect, or another doubt; inactive means no such curve, though single readings can be large or run the other way
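After 44 h co-culture of compound, cells and HCVcc-Cre (~0.5 moi), substrate is added for 15 min at room temperature and luciferase measured over 15 sec. Cells were seeded at 1,000/well and pre-cultured 4 h.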
Marburg entry inh: blocks Marburg virus binding to or entry into cells | Marburg virus pseudotyped entry inhibition, cell reporter | Potency, µM (series often up to 37.8 µM), usual class: inhibitors | actives 1.8% (n = 300,000); calls by dose curve; tested in HEK293 cells
VACV Venus inh: vaccinia inhibition (Venus reporter); Vaccinia virus Venus reporter expression, fluorescence; Potency, µM (highest dose often 36.5 µM), actives largely listed as inhibitors; actives 0.46% (n = 330,000); AID 720580; calls by dose curve; tested in A549 cells; further: nearly all actives have a fitted effect of over 30% in size
Vaccinia mCherry: vaccinia inhibition (mCherry reporter). Vaccinia virus mCherry reporter infection, fluorescence. Potency, µM (series often up to 36.5 µM), hits mostly inhibitors. actives 0.63% (n = 310,000); calls by dose curve; tested in A549 cells; further: nearly all actives have a fitted effect of over 35% in size
LASV entry inh: Lassa virus entry inhibition. Lassa virus pseudotype entry inhibition, cell reporter. Potency, µM (highest dose often 37.9 µM), actives largely listed as inhibitors. actives 1.2% (n = 300,000). AID 540256; calls by dose curve; tested in HEK293 cells; further: nearly all actives have a fitted effect of over 50% in size
Large screens that a line does not name were inactive.

O=C(NCCc1ccc(Cl)cc1)c1ccc(Cn2c(=O)c3cccn3c3cccnc32)cc1	none (no result: HCV inhibitor, Marburg entry inh)
CC(=O)c1ccc(OCC(O)CN2CCN(CCN3C(=O)c4cccc5cccc(c45)C3=O)CC2)cc1 (stereo not given)	HCMV inh -84, HCV inhibitor inconclusive, Marburg entry inh inconclusive, VACV Venus inh inconclusive, Vaccinia mCherry inconclusive, LASV entry inh inconclusive
CN(C)S(=O)(=O)N1CCC(Oc2cccc(C(=O)N3CCCCCC3)c2)CC1	HCV inhibitor inconclusive, Marburg entry inh inconclusive, LASV entry inh inconclusive
CC1=C(C(=O)Nc2cc(C)cc(C)c2)C2(CCCCC2)OC1=O	none (no result: HCV inhibitor)
Nc1ccc(N2CCCCC2)cc1N1CCCCC1	HCMV inh -69, HCV inhibitor inconclusive, Marburg entry inh inconclusive, VACV Venus inh inconclusive, LASV entry inh inconclusive (no result: Vaccinia mCherry)
COc1ccc(-c2csc(-c3c(N)c(C(=O)c4ccccc4)n4ccccc34)n2)cc1OC	none (no result: HCV inhibitor)
CC(=O)c1c(C)[nH]c(C(=O)Nc2cccc(S(=O)(=O)N3CCCCC3)c2)c1C	HCV inhibitor 12.6µM (no result: Marburg entry inh, VACV Venus inh, Vaccinia mCherry, LASV entry inh)
Cc1ccc(CNC(=O)c2ccc(CSCc3ccccc3Cl)o2)cc1	none (no result: HCV inhibitor, Marburg entry inh)
Cc1ccc(C)c(-n2nnnc2Sc2nc([N+](=O)[O-])nn2C)c1	HCMV inh -70, Marburg entry inh inconclusive, VACV Venus inh inconclusive, Vaccinia mCherry inconclusive
COc1ccc(S(=O)(=O)NCCc2csc(-c3ccc(F)cc3)n2)cc1	none (no result: HCV inhibitor, Marburg entry inh)
Cc1ccc(C(=O)Nc2ccc3nc(N4CCCCC4)cc(C)c3c2)cc1F	HCMV inh inconclusive (no result: HCV inhibitor, Marburg entry inh)
COC(=O)N/N=C/c1sc(N2CCCCC2)nc1-c1cccs1	HCMV inh -68, HCV inhibitor inconclusive
O=C(NNc1c2ccccc2nc2ccccc12)C(O)c1ccccc1 (stereo not given)	HCV inhibitor inconclusive (no result: Marburg entry inh, VACV Venus inh, Vaccinia mCherry, LASV entry inh)
Cc1ccc(-c2nc3c(Cl)cc(C(F)(F)F)cn3c2Cc2ccccc2C(F)(F)F)cc1	none (no result: HCV inhibitor, Marburg entry inh, LASV entry inh)
Cc1nn2c(N3CCN(C(=O)c4ccco4)CC3)cc(C(C)(C)C)nc2c1-c1ccccc1	HCMV inh -64.0, VACV Venus inh 10µM (no result: Vaccinia mCherry)
O=C(N/N=C/c1cc(Br)c(O)c(Br)c1O)c1ccc2c(c1)OCCO2	HCMV inh -82, HCV inhibitor inconclusive, VACV Venus inh inconclusive, Vaccinia mCherry inconclusive, LASV entry inh inconclusive
CCN(C[C@H]1N[C@@](Cc2ccccc2)(C(=O)OC)[C@H]2C(=O)N(Cc3ccccc3)C(=O)[C@@H]12)S(=O)(=O)c1ccc(C)cc1	HCV inhibitor 7.1µM (no result: Marburg entry inh, LASV entry inh)
Cc1ccc(NC(=O)Cn2c(=O)ccc3cc(S(=O)(=O)N4CCC(C)CC4)ccc32)cc1C	none (no result: HCV inhibitor, Marburg entry inh)
CC(=O)C[C@H]1c2cc(F)cc(F)c2S(=O)(=O)N1C1CCN(Cc2ccccc2)CC1	none (no result: HCMV inh, HCV inhibitor, Marburg entry inh, LASV entry inh)
CCn1cc(C(=O)NCc2ccccc2)c(=O)c2cc(F)c(N3CCN(C(=O)c4ccco4)CC3)cc21	HCMV inh -82, HCV inhibitor 11µM, Marburg entry inh inconclusive, VACV Venus inh inconclusive, LASV entry inh inconclusive (no result: Vaccinia mCherry)
O=C1NC(=S)N/C1=C/c1cccc([N+](=O)[O-])c1	none
COc1ccc(C(C)(C)C)cc1NC(=O)OC[C@@H]1CSCCS(=O)(=O)N1	none (no result: HCV inhibitor, Marburg entry inh, VACV Venus inh, Vaccinia mCherry)
O=C1[C@H]2[C@H]3[C@H](O)[C@H](O)C/C(=N\OCc4ccccc4)[C@@H]3CC[C@H]2C(=O)N1Cc1ccc2c(c1)OCO2	none (no result: HCMV inh, HCV inhibitor, VACV Venus inh, Vaccinia mCherry, LASV entry inh)
CCOc1ccc(/C=C2\SC(=S)N(CCC(=O)N(CCO)c3ccccc3)C2=O)cc1	HCMV inh -100, HCV inhibitor inconclusive, Marburg entry inh inconclusive, VACV Venus inh inconclusive, Vaccinia mCherry inconclusive, LASV entry inh inconclusive
COCCNC(=O)/C(C#N)=C/C=C/c1ccccc1[N+](=O)[O-]	HCMV inh -95.6, HCV inhibitor inconclusive, Marburg entry inh inconclusive, LASV entry inh inconclusive
O=C(CN1CCC(n2nnc3cc(C(F)(F)F)ccc32)CC1)NCc1cccs1	Marburg entry inh 2.2µM, Vaccinia mCherry inconclusive, LASV entry inh inconclusive
Cc1cccc(S(=O)(=O)N2[C@@H]3c4cccc(=O)n4C[C@H]2[C@H](CO)[C@H]3C(=O)N(C)C)c1	none (no result: HCV inhibitor, Marburg entry inh, VACV Venus inh, Vaccinia mCherry, LASV entry inh)
COC(=O)c1cc2occc2n1Cc1nc(-c2cccc(Br)c2)oc1C	none (no result: HCV inhibitor, LASV entry inh)
CC(C)CC1c2[nH]c3ccccc3c2CCN1C(=O)c1cnccn1 (stereo not given)	Marburg entry inh 2.8µM, LASV entry inh inconclusive
